# Compound activity deposited in PubChem by National Center for Advancing Translational Sciences (NCATS).
# An excerpt weighted towards active compounds, which were near 11% of everything screened.
# ALDH1A1 block: blocks purified human ALDH1A1 activity; Purified ALDH1A1, NADH fluorescence, propionaldehyde substrate; Potency, µM (top dose mostly 75.3 µM), for inactives: at the top dose activity, negative = inhibition, most hits filed as inhibitors; 220,000 compounds, 7.3% hits;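 also: potency is read from the fitted curve at half-maximal effect; plate controls were no enzyme wells and a reference inhibitor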
# HPGD inh: blocks human HPGD enzyme activity. Potency, µM, inactives show at the highest dose activity change, negative = inhibition, most hits filed as inhibitors. 150,000 compounds, 4.3% hits. purified HPGD, NADH fluorescence kinetic, PGE2 substrate. AID 894. P15428; also: potency is read from the fitted curve at half-maximal effect
# Target sequence (P15428 whole entry, looked up): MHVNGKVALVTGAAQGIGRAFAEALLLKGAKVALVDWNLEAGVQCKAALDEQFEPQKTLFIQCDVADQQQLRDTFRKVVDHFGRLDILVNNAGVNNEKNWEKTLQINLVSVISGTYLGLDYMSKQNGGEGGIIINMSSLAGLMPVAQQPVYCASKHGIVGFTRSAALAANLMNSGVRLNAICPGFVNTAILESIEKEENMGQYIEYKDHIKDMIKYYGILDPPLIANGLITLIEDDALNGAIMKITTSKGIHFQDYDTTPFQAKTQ
#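 NADH formation kinetics: reaction with 30 uM PGE2 and 1 mM NAD+ (final), 20 nM enzyme, Tris-HCl pH 8 with Tween 20, after 15 min compound preincubation at room temperature. Fluorescence change, last versus first of five reads.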
# PNC inhibitor: perinucleolar compartment assembly inhibition; activity change (PNC), negative = inhibition, % at 10 µM; AID 2417; 140,000 compounds, 3.1% hits; PC3M PTB-GFP, PNC prevalence imaging, 16 h; active compounds read low;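 active = readout at or below -70, meaning at least 70% loss of cells showing the perinucleolar compartment, a nuclear body marking cancer cells; inconclusive = readout between -30 and a set limit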;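 also: plate controls were DMSO wells for no effect and camptothecin positive control wells for full effect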
#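 Compounds are pinned in duplicate onto adhered PC3M cells stably expressing GFP-tagged PTB and incubated 16 h at 37 C. Cells are then fixed, nuclei stained with Hoechst, and PNC-positive cells counted.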
# Starred values were filed as active, the others as inactive; ? = inconclusive; / = no result given; [ ] = another dose, or the depositor's remark. Unless noted, calls follow the shape of the dose curve; as a rule, active = well fitted inhibition curve with a large enough effect (not every such curve was filed as active); inconclusive = small, poorly fitted or top-dose-only effect, or another doubt; inactive = no such curve, though single readings can be large or run the other way. Unless noted, % is scaled to controls: 0 for no effect and ±100 for the full control effect.
SMILES,ALDH1A1 block,HPGD inh,PNC inhibitor
COc1c2ccoc2cc2oc(=O)ccc12,20µM*,-1%,/
CCCC(=O)Cl,4%,-2%,/
NC(C(=O)O)[C@@H]1CC(Cl)=NO1 (some centres not stated),?,-25%,/
CN(CC(=O)N[C@H](CO)Cc1ccccc1)C(=O)[C@H](CCS(C)=O)NC(=O)[C@@H](N)Cc1ccc(O)cc1 (some centres not stated),-4%,/,/
O=C1NC(=O)C(=O)C(=O)N1,4%,-2%,/
NC[C@H](CP(=O)(O)O)c1ccc(Cl)cc1,5%,-4%,/
CCCN(CC#CCOc1ccc(OC)cc1)CCC,20µM*,-10%,65
O=c1[nH]c(=O)n(Cc2ccco2)c(O)c1C=NCc1ccco1,10µM*,28µM*,27
O=c1[nH]c(=O)n(CCC2=CCCCC2)c(O)c1/C=N/Nc1ccccc1,-3%,-15%,-27
CCCCCc1nc2ccccc2c(=O)n1-c1ccccc1[N+](=O)[O-],?,-10%,?
CC(C)CCCC(C)C1CCC2C3=CC[C@@H]4CC(O)CC[C@@]4(C)C3CC[C@]21C (some centres not stated),?,-7%,/
O=CN1CCCCC1C1CC[C@H]2CCCCN2C1 (some centres not stated),6%,-2%,/
Cc1cccc(N2C(=O)/C(=C/c3ccc(N4CCN(C)CC4)o3)C(=O)NC2=S)c1C,14µM*,-37%,13
CCN1CCN(c2ccc(N)cc2)CC1,-13%,/,/
CN1CC(C(=O)c2ccccc2)C(C(=O)c2ccccc2)C1 (configuration not stated),-5%,-21%,24
O=C(O)CCC1NCC2CC1CN1CCCCC21 (configuration not stated),13%,-2%,/
CCc1ccc(CN2CCN(Cc3ccc(SC)cc3)CC2)cc1,-9%,/,/
NC[C@H](CS(=O)(=O)O)c1ccc(Cl)cc1,4%,-5%,/
CN1CCC2(CC1)CCN(C(=O)c1ccco1)CC2,5%,-8%,/
CN1CCC(O)(c2ccc(Cl)cc2)C(C(=O)c2ccc(Cl)cc2)C1 (configuration not stated),0.11µM*,/,/
CC(C)(O)C1C2OC(=O)C1[C@]1(O)CC3O[C@@]34C(=O)OC2[C@@]14C (some centres not stated),11%,-9%,/
Cc1cc(N2C(=O)CC(N3CCC(n4c(=O)[nH]c5ccccc54)CC3)C2=O)no1 (configuration not stated),?,-11%,17
CN[C@H](CC(C)C)C(=O)N[C@H]1C(=O)N[C@@H](CC(N)=O)C(=O)N[C@H]2C(=O)N[C@H]3C(=O)N[C@H](C(=O)N[C@H](C(=O)O)c4cc(O)cc(O)c4-c4cc3ccc4O)[C@H](O)c3ccc(c(Cl)c3)Oc3cc2cc(c3O[C@@H]2O[C@H](CO)[C@@H](O)[C@H](O)[C@H]2O[C@H]2C[C@](C)(N)[C@H](O)[C@H](C)O2)Oc2ccc(cc2Cl)[C@H]1O,?,-13%,/
C[C@@H]1O[C@H](O[C@H]2C[C@@H](O)[C@@]3(CO)[C@H]4[C@@H](O)C[C@]5(C)[C@@H](C6=CC(=O)OC6)CC[C@]5(O)[C@H]4CC[C@]3(O)C2)[C@@H](O)[C@H](O)[C@@H]1O,-1%[20.9 µM],0%,/
CC(C)CC(NP(=O)(O)O[C@@H]1O[C@@H](C)[C@H](O)[C@@H](O)[C@H]1O)C(=O)NC(Cc1c[nH]c2ccccc12)C(=O)O (some centres not stated),9%,3%,/
SMILES,ALDH1A1 block,HPGD inh,PNC inhibitor
COc1ccccc1N1CCN(C2CCN(C(=O)c3cc(OC)c(OC)c(OC)c3)CC2)CC1,?,-15%,0
Nc1c(Br)cc([N+](=O)[O-])cc1[N+](=O)[O-],25µM*,-2%,/
COC1(CS(=O)c2ccccc2)CCN(CCc2c[nH]c3ccc(F)cc23)CC1 (configuration not stated),?,-10%,/
C=C1C([C@@H](O)C[C@H](C)C2O[C@@]3(CCCCO3)CC[C@H]2C)OC2CC[C@@]3(CC[C@@H](/C=C/[C@@H](C)C4CC(C)=C[C@]5(O4)O[C@H](C[C@@](C)(O)C(=O)O)CCC5O)O3)OC2[C@@H]1O (some centres not stated),2%,/,/
N#CC(C#N)=Cc1ccc(N2CCCC2)cc1,10µM*,/,/
CC(C)=CCCC1(C)C=Cc2c(O)c3c(c(CC=C(C)C)c2O1)OC12C(CC4CC1C(C)(C)OC2(C/C=C(/C)C(=O)O)C4O)C3=O (configuration not stated),?,-20%,/
CCCCCCCCCCCC[N+](C)(C)CCOc1ccccc1,14µM*,-6%,/
C=CCc1cc(C=C2C(=O)N(C)C(=O)N(C)C2=O)cc(OCC)c1OCc1ccccc1,25µM*,14µM*,-114*
C[C@@]12CCC(=O)C[C@@H]1CC[C@@H]1[C@@H]2CC[C@]2(C)C(=O)CC[C@@H]12,-3%,0%,/
CC(Cc1ccc(OCC(=O)O)cc1)NCC(O)c1cccc(Cl)c1 (configuration not stated),3%,-7%,/
O=C1NC(c2cccnc2)Nc2sc3c(c21)CCCC3 (configuration not stated),?,-26%,-100*
O=C(NC1(C(F)(F)F)Oc2ccccc2O1)N1CCC2(CC1)OCCO2,?,?,-119*
CC(C)(O)C(Cl)(Cl)Cl,4%,-2%,/
CCN(CC)C(=O)c1ccc(NC(=O)CSc2nnnn2-c2cc(OC)ccc2OC)cc1,8.9µM*,8.9µM*,42
N#CC(C#N)=NNc1cccc(Cl)c1,7%,-24%,/
COc1ccc(C2=NCC(=O)N(CC(=O)NCc3ccco3)c3sc4c(c32)CCCC4)cc1,16µM*,-6%,10
c1ccc(C[N+]23CN4CN(CN(C4)C2)C3)cc1,-3%[13.5 µM],-4%,/
Cc1ccc(S(=O)(=O)NC(CC(=O)N2CCC3(CC2)OCCO3)c2ccco2)cc1 (configuration not stated),13µM*,-2%,-8
